Common to all, as to test: NCI-60 one-dose screen, 48 h (100 = growth as untreated, 0 = no growth, -100 = all killed)
Holding throughout (details): 10 µM unless noted

Test [1] relates to T-47D breast.
In test [2] the test system is BT-549 breast.
Test [3] concerns MDA-MB-435 melanoma.
For test [4], the system named is SW-620 colon.
Test [5] relates to MCF7 breast.
Test [6] deals with HCT-116 colon.
Test [7] has as its system HCC-2998 colon.
For test [8], the system named is KM12 colon.

The panel holds about 83,000 compounds, 20% with a hit somewhere; the sample as a whole holds those more often.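 Step 1: grow cells in 96-well plates. Step 2: add test compound at a single concentration. Step 3: incubate 48 h. Step 4: record percent growth.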 A number with no mark means an inactive call. The source made the active and inactive calls. How the source made its calls: active means growth percent below 10; inactive means the rest.

Regarding `S=C(c1cccs1)N1CCN(c2cccc(Cl)c2)CC1`, the growth in test [1] is 82.6%; in test [2] it was 59.3%; in test [3], 108%; in test [4], 103%; in test [5], 96.9%; in test [6], 83.9%. In addition, the growth in test [7] is 110%; in test [8], 102%.
In the case of `CN1C(=O)N(C)C2Nn3c(s/c(=C\c4ccccc4)c3=O)=NC21` (stereo not given), the growth in test [1] was 98.2%; in test [2], 97.1%; in test [3], 85.9%; in test [4], 96.9%; in test [5] it was 87.1%; in test [6], 88.8%. The growth is 104% in test [7] and 97.5% in test [8].
As to `C=C1CC[C@@]2(C#N)[C@H]3[C@H](CC[C@@H]2C)[C@@H](C)C[C@@H](CC(C)(C)C#N)[C@H]13`, the growth in test [1] is 21.5%; in test [2] it was 50.4%; in test [3], 35.9%; in test [4], 49.9%; in test [5], 21.1%; in test [6] it was 14.5%. In addition, the growth in test [7] is 37.3%; in test [8] it was 35.7%.
For the compound `CC1=NN(c2ccc(S(=O)(=O)O)cc2)C(=O)C1N=Nc1ccc(-c2ccc(N=Nc3ccc(OS(=O)(=O)c4ccc(C)cc4)cc3)c(S(=O)(=O)O)c2)cc1` (stereo not given), the growth in test [1] was 90.3%; in test [2], 68.4%; in test [3], 95.1%; in test [4] it was 103%; in test [5], 88.7%; in test [6] it was 93.9%. Further, the growth in test [7] is 104%; in test [8], 105%.
`COc1ccc2sc3c(NCCCNCCO)nc4ccccc4c3c(=O)c2c1`: the growth in test [1] was 86.5%; in test [2], 81.7%; in test [3], 10.6%; in test [4], -83.2% (active); in test [5] it was 25.7%; in test [6], -79.3% (active). For the same compound, the growth in test [7] is -84.3% (active); in test [8], -15.6% (active).
For the compound `Nc1ccccc1-c1cc2c(c3c1[nH]c1ccccc13)CCCCC2`, the growth is 86.8% in test [1]; 108% in test [2]; 112% in test [3]; 96.2% in test [4]; 76% in test [5]; 76.3% in test [6]. In addition, the growth is 106% in test [7] and 88.9% in test [8].
Regarding `N#Cc1c(-c2ccc(Cl)cc2)nc(NCCO)[nH]c1=O`, the growth is 89.4% in test [1]; 102% in test [2]; 106% in test [3]; 112% in test [4]; 95.3% in test [5]; 104% in test [6]. Moreover, the growth in test [7] was 103%; in test [8], 96.9%.
Regarding `CC1(C)C2CC1C1(/C=N/NC(N)=S)C(C2)C(C#N)(C#N)C1(C#N)C#N` (stereo not given), the growth in test [1] was 64.1%; in test [2], 96.3%; in test [3], 88.6%; in test [4], 50%; in test [5] it was 59.2%; in test [6] it was 40.7%. In addition, the growth is 94.1% in test [7] and 95.7% in test [8].
On to `Cc1nc2ccccc2n1CC1C(=O)NC(=O)NC1=O`, for which the growth in test [1] is 107%; in test [2], 121%; in test [3] it was 101%; in test [4], 108%; in test [5] it was 100%; in test [6], 104%. Also, the growth is 127% in test [7] and 103% in test [8].
Take `Cc1ccccc1C(=O)NN`: the growth was 102% in test [1]; 106% in test [2]; 111% in test [3]; 113% in test [4]; 102% in test [5]; 108% in test [6]. The growth in test [7] is 95.4%; in test [8], 112%.
In the case of `COC(=O)c1ccc2[nH]c(O)c(C(=Nc3ccc(N(C)C(=O)CN4CCN(C)CC4)cc3)c3ccccc3)c2c1`, the growth in test [1] was 59.8%; in test [2], 11.2%; in test [3] it was 27.2%; in test [4], 6.45% (active); in test [5] it was 27.6%; in test [6], 6.52% (active). The growth was 25.7% in test [7] and 13.9% in test [8].
On to `NCCCNc1nc2ccc(Cl)cc2c2c(=O)c3cc(F)ccc3sc12`, for which the growth in test [1] was 76.3%; in test [2], 106%; in test [3] it was 30.8%; in test [4], -79% (active); in test [5] it was 47.2%; in test [6], -47.8% (active). Besides, the growth in test [7] was -40.8% (active); in test [8], 11.8%.
Turning to `Cc1ccc(/C=C(\C#N)n2nc3cccc(F)c3n2)cc1`, the growth in test [1] is 74%; in test [2], 102%; in test [3], 51.1%; in test [4] it was 94.3%; in test [5] it was 54.1%; in test [6], 70.7%. For the same compound, the growth in test [7] was 105%; in test [8] it was 68.2%.
With `COc1ccc(C(Cc2ccccc2)NCCN2CCOCC2)cc1` (stereo not given), the growth in test [1] was 85.4%; in test [2] it was 82.1%; in test [3], 105%; in test [4] it was 107%; in test [5], 89.2%; in test [6], 95.9%. Also, the growth in test [7] is 86.6%; in test [8], 104%.
In the case of `COC(=O)[C@H](C)NC(=O)NC(=O)NC(=O)CI`, the growth is 44.6% in test [1]; 84.3% in test [2]; 63% in test [3]; -33.4% (active) in test [4]; 17.7% in test [5]; 98.6% in test [6]. Also, the growth in test [7] was 94.6%; in test [8] it was 98.5%.

(Values after PubChem BioAssay (NCI).)
